Calls of active or inactive are those of the source. The calls were made as follows: active = hit-call score of the fitted dose curve at least 0.9, where 1 is the maximum; inactive = score below 0.9.
Key:
Settings in all cases: mRNA level, 48 h; actives raise or lower the signal
BCL2L11 (gene 10018) = experiment: LTEA_HepaRG_BCL2L11: Life Technologies and Expression Analysis (LTEA) Assay for Bcl-2 (BCL2L11) gene using HepaRG (AID 2283473)
In short: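 Read-out is BCL2L11 transcript level by qRT-PCR, normalized to three housekeeping genes and fitted bidirectionally against 0.5% DMSO vehicle. HepaRG cells received chemicals for 48 h in serum-free induction medium, 100 uM down in half-log dilutions.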

[1] = read-out: Apolipoprotein A-V (APOA5) gene, APOA5 (gene 116519); experiment: LTEA_HepaRG_APOA5: Life Technologies and Expression Analysis (LTEA) Assay for Apolipoprotein A-V (APOA5) gene using HepaRG (AID 2283474)
In short: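 Readout is APOA5 transcript level by qRT-PCR on Fluidigm dynamic arrays, normalized to three housekeeping genes. HepaRG cultures received chemicals for 48 h at up to 100 uM (half-log steps, 0.5% DMSO), with gain or loss scored relative to DMSO.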

[2] = read-out: Apoptosis regulator Bcl-2 (Homo sapiens) (UniProt P10415); experiment: LTEA_HepaRG_BCL2: Life Technologies and Expression Analysis (LTEA) Assay for Bcl-2 gene using HepaRG (AID 2283475)
In short: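 Differentiated human HepaRG cells in serum-free induction medium exposed 48 h, in duplicate, to 8-point half-log series from 100 uM in 0.5% DMSO. BCL2 mRNA by qRT-PCR (TaqMan/Fluidigm), normalized to ACTB, GAPDH, POLR2A; bidirectional fit against DMSO.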

[3] = read-out: Bcl-2 (BID) gene, BID (gene 637); experiment: LTEA_HepaRG_BID: Life Technologies and Expression Analysis (LTEA) Assay for Bcl-2 (BID) gene using HepaRG (AID 2283476)
In short: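 Gene expression by qRT-PCR in HepaRG cells after 48 h exposure, duplicate wells, eight half-log concentrations topping at 100 uM in 0.5% DMSO. Normalized to ACTB, GAPDH, POLR2A; bidirectional fitting relative to DMSO.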

Caspase-3 (Homo sapiens) = Caspase-3 (Homo sapiens) (UniProt P42574); experiment: LTEA_HepaRG_CASP3: Life Technologies and Expression Analysis (LTEA) Assay for cysteine-aspartic acid protease (CASP3) using HepaRG (AID 2283477)
In short: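 Read-out is CASP3 mRNA level by TaqMan qRT-PCR in human HepaRG cells after 48 h chemical exposure. Eight half-log concentrations topping at 100 uM were tested in 0.5% DMSO; gain or loss was fitted relative to DMSO.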

[4] = read-out: Cytochrome P450 (CYP24A1), CYP24A1 (gene 1591); experiment: LTEA_HepaRG_CYP24A1: Life Technologies and Expression Analysis (LTEA) Assay for Cytochrome P450 (CYP24A1) using HepaRG (AID 2283478)
In short: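 HepaRG, 48 h chemical exposure, 8-pt half-log CRC from 100 uM, 0.5% DMSO vehicle, duplicates. Endpoint: CYP24A1 mRNA by Fluidigm TaqMan qRT-PCR, normalized ACTB/GAPDH/POLR2A; gain/loss fit vs DMSO.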

[5] = read-out: cysteine-aspartic acid protease (CASP8), CASP8 (gene 841); experiment: LTEA_HepaRG_CASP8: Life Technologies and Expression Analysis (LTEA) Assay for cysteine-aspartic acid protease (CASP8) using HepaRG (AID 2283480)
In short: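 HepaRG, 48 h exposure, duplicate wells; 8 conc, half-log from 100 uM, 0.5% DMSO. Serum-free induction medium. CASP8 mRNA by TaqMan qRT-PCR, norm. ACTB/GAPDH/POLR2A; gain/loss fitted vs DMSO.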

[6] = read-out: Cytochrome P450 (CYP2B6), CYP2B6 (gene 1555); experiment: LTEA_HepaRG_CYP2B6: Life Technologies and Expression Analysis (LTEA) Assay for Cytochrome P450 (CYP2B6) using HepaRG (AID 2283481)
In short: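 HepaRG cells plated 48 h, switched to serum-free induction medium, then dosed 48 h (8 points, half-log from 100 uM, 0.5% DMSO). RNA isolated; CYP2B6 expression measured by qRT-PCR; gain or loss fitted relative to DMSO.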

CYP2C8 (gene 1558) = experiment: LTEA_HepaRG_CYP2C8: Life Technologies and Expression Analysis (LTEA) Assay for CYP2C8 using HepaRG (AID 2283483)
In short: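 CYP2C8 mRNA induction or loss, by qRT-PCR normalized to ACTB/GAPDH/POLR2A, is read in HepaRG cells after 48 h treatment. Concentrations run from 100 uM down in half-log dilutions, with 0.5% DMSO as vehicle and baseline.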

CYP2C9 (gene 1559) = experiment: LTEA_HepaRG_CYP2C9: Life Technologies and Expression Analysis (LTEA) Assay for CYP2C9 using HepaRG (AID 2283484)
In short: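 Cells plated 48 h, switched to serum-free induction medium, then treated in duplicate for 48 h at eight concentrations (max 100 uM, 0.5% DMSO). RNA then analysed by qRT-PCR for CYP2C9; curves fitted in both directions relative to DMSO.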

CYP2E1 (gene 1571) = experiment: LTEA_HepaRG_CYP2E1: Life Technologies and Expression Analysis (LTEA) Assay for CYP2E1 using HepaRG (AID 2283485)
In short: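 HepaRG cells, plated 48 h, then exposed 48 h in serum-free induction medium to eight half-log concentrations from 100 uM in 0.5% DMSO, duplicate. CYP2E1 mRNA by qRT-PCR, normalized to ACTB/GAPDH/POLR2A; bidirectional fit versus DMSO.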

CYP4A11 (gene 1579) = experiment: LTEA_HepaRG_CYP4A11: Life Technologies and Expression Analysis (LTEA) Assay for CYP4A11 using HepaRG (AID 2283486)
In short: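 HepaRG, 48 h chem exposure, 8 conc (100 uM top, half-log), 0.5% DMSO vehicle; qRT-PCR readout, housekeeping-gene normalized; bidirectional curve fit vs DMSO baseline.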

[7] = read-out: Cytochrome P450 3A4 (Homo sapiens) (UniProt P08684); experiment: LTEA_HepaRG_CYP3A4: Life Technologies and Expression Analysis (LTEA) Assay for CYP3A4 using HepaRG (AID 2283487)
In short: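 Differentiated HepaRG cells in serum-free induction medium exposed in duplicate for 48 h to 8 half-log concentrations up to 100 uM in 0.5% DMSO. CYP3A4 mRNA measured by qRT-PCR normalized to ACTB, GAPDH and POLR2A; bidirectional fit versus DMSO.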

[8] = read-out: DNA damage-inducible transcript 3 (DDIT3), DDIT3 (gene 1649); experiment: LTEA_HepaRG_DDIT3: Life Technologies and Expression Analysis (LTEA) Assay for DNA damage-inducible transcript 3 (DDIT3) using HepaRG (AID 2283488)
In short: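 HepaRG cells, 48 h after plating, exposed 48 h in serum-free induction medium to 8 half-log concentrations up to 100 uM in 0.5% DMSO, in duplicate. DDIT3 mRNA measured by TaqMan qRT-PCR, normalized to ACTB, GAPDH and POLR2A. Fitted bidirectionally against DMSO.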

[9] = read-out: Pro-epidermal growth factor (Homo sapiens) (UniProt P01133); experiment: LTEA_HepaRG_EGF: Life Technologies and Expression Analysis (LTEA) Assay for Epidermal growth factor (EGF) using HepaRG (AID 2283489)
In short: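 HepaRG, 48 h dosing, 100 uM top, half-log x8, 0.5% DMSO. Readout: TaqMan qRT-PCR (Fluidigm array), housekeeping-normalized. Gain or loss of signal fit vs DMSO.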

[10] = read-out: Ezrin (EZR), EZR (gene 7430); experiment: LTEA_HepaRG_EZR: Life Technologies and Expression Analysis (LTEA) Assay for Ezrin (EZR) using HepaRG (AID 2283491)
In short: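 Differentiated human HepaRG cells, 48 h after plating, were exposed in serum-free induction medium for 48 hours to eight half-log concentrations up to 100 uM in 0.5% DMSO. EZR mRNA was measured by TaqMan qRT-PCR, normalized to ACTB, GAPDH and POLR2A, and fitted bidirectionally against DMSO.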

[11] = read-out: Cytochrome P450 3A7 (Homo sapiens) (UniProt P24462); experiment: LTEA_HepaRG_CYP3A7: Life Technologies and Expression Analysis (LTEA) Assay for CYP3A7 using HepaRG (AID 2283492)
In short: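 Human HepaRG liver cells, 48 h post-plating, switched to serum-free induction medium and exposed in duplicate for 48 h. Dosing: 100 uM top, half-log dilutions, 8 points, 0.5% DMSO vehicle. Read-out: CYP3A7 mRNA, gain or loss fitted against DMSO baseline.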

[12] = read-out: Cytochrome P450 2C19 (Homo sapiens) (UniProt P33261); experiment: LTEA_HepaRG_CYP2C19: Life Technologies and Expression Analysis (LTEA) Assay for CYP2C19 using HepaRG (AID 2283482)
In short: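 Transcript levels of CYP2C19 were quantified by qRT-PCR after HepaRG cells were treated for 48 hours with test chemicals up to 100 uM (eight half-log concentrations, 0.5% DMSO vehicle). Gain or loss of signal was fitted relative to DMSO.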

[13] = read-out: Early growth response protein 1 (EGR1) transcription factor, EGR1 (gene 1958); experiment: LTEA_HepaRG_EGR1: Life Technologies and Expression Analysis (LTEA) Assay for Early growth response protein 1 (EGR1) transcription factor using HepaRG (AID 2283490)
In short: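 Read-out is EGR1 mRNA level by qRT-PCR, normalized to three housekeeping genes and analysed for gain or loss of signal against 0.5% DMSO. Source cells: human HepaRG, treated 48 h at up to 100 uM in half-log dilutions.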

Measured: AC50

Chain of Cytochrome P450 3A7 (Homo sapiens) (P24462 whole entry, looked up): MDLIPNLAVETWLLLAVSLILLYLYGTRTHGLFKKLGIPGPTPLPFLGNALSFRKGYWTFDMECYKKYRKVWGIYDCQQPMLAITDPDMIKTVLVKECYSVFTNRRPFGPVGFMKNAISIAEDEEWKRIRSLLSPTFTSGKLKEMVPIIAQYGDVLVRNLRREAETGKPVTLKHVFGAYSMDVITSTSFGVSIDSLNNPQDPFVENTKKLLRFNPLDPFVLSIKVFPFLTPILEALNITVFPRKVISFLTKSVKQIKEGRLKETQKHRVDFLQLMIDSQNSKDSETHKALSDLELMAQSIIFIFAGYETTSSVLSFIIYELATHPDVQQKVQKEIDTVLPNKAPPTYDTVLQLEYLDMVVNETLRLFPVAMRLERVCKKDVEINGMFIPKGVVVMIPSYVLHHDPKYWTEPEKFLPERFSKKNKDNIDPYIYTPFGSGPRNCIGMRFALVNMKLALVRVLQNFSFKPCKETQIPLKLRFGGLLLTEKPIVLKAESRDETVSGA
Chain of Cytochrome P450 3A4 (Homo sapiens) (P08684 whole entry, looked up): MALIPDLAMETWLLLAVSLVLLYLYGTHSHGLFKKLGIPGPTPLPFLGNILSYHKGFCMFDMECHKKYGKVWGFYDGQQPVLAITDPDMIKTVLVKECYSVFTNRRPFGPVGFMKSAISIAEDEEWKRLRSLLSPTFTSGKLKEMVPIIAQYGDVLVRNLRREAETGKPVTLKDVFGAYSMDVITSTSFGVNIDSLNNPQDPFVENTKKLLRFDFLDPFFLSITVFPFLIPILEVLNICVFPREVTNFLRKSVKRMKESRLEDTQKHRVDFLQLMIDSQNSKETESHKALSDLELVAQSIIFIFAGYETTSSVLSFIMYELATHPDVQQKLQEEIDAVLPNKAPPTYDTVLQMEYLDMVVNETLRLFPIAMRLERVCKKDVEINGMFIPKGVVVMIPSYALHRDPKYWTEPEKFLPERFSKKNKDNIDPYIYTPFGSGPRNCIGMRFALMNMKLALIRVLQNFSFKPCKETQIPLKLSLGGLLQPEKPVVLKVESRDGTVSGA
Chain of Apoptosis regulator Bcl-2 (Homo sapiens) (P10415 whole entry, looked up): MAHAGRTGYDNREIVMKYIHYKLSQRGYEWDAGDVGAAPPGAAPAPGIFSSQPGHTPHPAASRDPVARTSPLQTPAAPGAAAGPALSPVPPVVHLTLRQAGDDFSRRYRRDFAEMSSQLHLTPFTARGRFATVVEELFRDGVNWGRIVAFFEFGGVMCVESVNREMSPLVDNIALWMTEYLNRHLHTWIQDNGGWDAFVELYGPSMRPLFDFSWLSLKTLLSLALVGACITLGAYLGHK
Chain of Caspase-3 (Homo sapiens) (P42574 whole entry, looked up): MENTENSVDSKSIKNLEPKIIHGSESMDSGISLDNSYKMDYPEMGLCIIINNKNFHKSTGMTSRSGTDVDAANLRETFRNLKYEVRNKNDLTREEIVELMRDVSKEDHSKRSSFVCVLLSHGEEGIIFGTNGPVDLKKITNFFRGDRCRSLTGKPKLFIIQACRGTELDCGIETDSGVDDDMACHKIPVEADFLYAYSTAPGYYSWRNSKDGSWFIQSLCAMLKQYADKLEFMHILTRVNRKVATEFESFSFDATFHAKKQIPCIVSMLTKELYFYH
Chain of Cytochrome P450 2C19 (Homo sapiens) (P33261 whole entry, looked up): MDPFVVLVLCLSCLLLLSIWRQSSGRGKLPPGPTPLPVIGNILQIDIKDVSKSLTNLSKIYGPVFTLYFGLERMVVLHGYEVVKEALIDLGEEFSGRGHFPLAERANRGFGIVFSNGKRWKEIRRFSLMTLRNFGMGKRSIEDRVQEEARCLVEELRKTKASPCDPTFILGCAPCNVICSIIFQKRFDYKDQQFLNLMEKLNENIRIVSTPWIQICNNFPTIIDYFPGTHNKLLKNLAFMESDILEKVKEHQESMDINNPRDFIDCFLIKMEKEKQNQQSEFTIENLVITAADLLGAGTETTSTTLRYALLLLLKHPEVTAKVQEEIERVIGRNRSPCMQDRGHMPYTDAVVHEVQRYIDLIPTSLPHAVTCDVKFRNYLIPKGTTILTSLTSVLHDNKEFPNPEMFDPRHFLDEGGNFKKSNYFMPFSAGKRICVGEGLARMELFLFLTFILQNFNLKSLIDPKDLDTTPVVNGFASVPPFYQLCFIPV

COS(C)(=O)=O
not listed: [12] | [13]
inactive: all other assays above

O=C(O)[C@H](O)[C@@H](O)C(=O)O
inactive: BCL2L11 (gene 10018) | [1] | [2] | [3] | Caspase-3 (Homo sapiens) | [5] | [8] | [9] | [10]

C=CN1CCCC1=O
not listed: [12] | [13]
inactive: all other assays above

NNC(=O)c1ccncc1
active: [6] 10.4 µM
not listed: [12] | [13]
inactive: all other assays above

O=C(O)c1ccc2c(c1)nc(C(=O)NC1CCN(C3CC3)CC1)n2Cc1cc(-c2ccc(Cl)s2)on1
not listed: [13]
inactive: all other assays above

O=C(NO)C1(NS(=O)(=O)c2ccc(Oc3ccc(F)cc3)cc2)CCOCC1
active: Caspase-3 (Homo sapiens) 50 µM | [6] 11.8 µM | CYP2C8 (gene 1558) 90.7 µM | CYP2E1 (gene 1571) 54.4 µM | CYP4A11 (gene 1579) 71 µM | [7] 4.48 µM | [8] 77.8 µM
not listed: [12] | [13]
inactive: all other assays above

CCCCCOC(C)=O
not listed: [12]
inactive: all other assays above
